40 molecules from PubChem BioAssay (Tox21) can be followed below.

Several values for one entry are separate records, joined by “and”; a condition that tells them apart may be missing. Equal values may be shown once. Records with an inconclusive call do not appear. Entries that show only a call come without a potency. Activity calls are given as the source filed them. Calls come from the whole dose curve; as a rule, active = well fitted cell-killing curve with a large enough effect in the repeat runs; inconclusive = weak or mixed curves, or effect the other way; inactive = no such curve, though single readings can be large or run the other way.
Potency is the fitted concentration of half-maximal effect.

A short description of the test: qHTS assay to identify small molecule agonists of the RXR signaling pathway - cell viability counter screen (AID 1159529). Note: nearly all actives have a fitted effect of over 50% in size. As to conditions: RXR-alpha-bla HEK293T viability, CellTiter-Glo, 16 h; series mostly up to 76.8 µM. The text has this: National Center for Advancing Translational Sciences [NCATS]
NIH Chemical Genomics Center [NCGC]
U.S. Environmental Protection Agency [EPA]
National Institutes of Environmental Health Sciences [NIEHS]
National Toxicology Program [NTP]
U.S. Food and Drug Administration [FDA]
The Retinoid X receptor (RXR), a nuclear hormone receptor expressed in liver, spleen, placenta, epidermis, central nervous system. These receptors are able to form homo and heterodimers with other nuclear receptors and due to this heterodimerizing ability, RXR functions as master regulators producing diverse physiological effects. Three subtypes of RXR exist; alpha, beta and gamma. Retinoid X receptor alpha (RXR-alpha) has potential roles in metabolic signaling pathways, skin alopecia, dermal cysts, cardiac development, insulin sensitization etc. Therefore screening environmental chemicals on RXR-alpha signaling can be used for the studies focused on such therapeutic applications. For quantification of RXR-alpha ligands signaling, GeneBLAzer RXR alpha-UAS-bla HEK 293T (Life Technologies, Carlsbad, CA) cells containing a beta-lactamase reporter-gene under control of Retinoid X receptor-alpha response element were used to screen Tox21 10K library. The cytotoxicity of the Tox21 compound library against the RXR-alpha HEK 293T cell line was tested in parallel by measuring cell viability using CellTiter-Glo assay (Promega Corporation, Madison, WI) in the same wells.
Tox21 Assay Protocol Summary:
RXR-alpha HEK 293T cells were dispensed at 2,000 cells/6 uL of assay medium containing 2% charcoal-stripped FBS using a Multidrop Combi (ThermoFisher Scientific, Waltham, MA) dispenser. The assay was performed in black wall/clear-bottom 1536-well plates (Greiner Bio-One North America Inc. Monroe, NC). Tetraoctyl ammonium bromide was used as a positive control in the cytotoxicity screen. After the assay plates were incubated at 37 C and 5% CO2 for 5 hr, 23 nL of compounds dissolved in DMSO, positive control or DMSO only were transferred to the assay plate by a Pintool station (Kalypsys, San Diego, CA). The assay plates were incubated at 37 C and 5% CO2 for 16 hr. One uL of LiveBLAzer B/G FRET substrate (Life Technologies) was added using a Flying Reagent Dispenser (FRD) (Aurora Discovery, San Diego, CA) and the plates were incubated at room temperature for 2 hr. Fluorescence intensity (405 nm excitation, 460/530 nm emission) was measured using an Envision plate reader (PerkinElmer, Shelton, CT). For cytotoxicity, 4 uL/well of CellTiter-Glo reagent was added into the assay plates using an FRD. After 30 min incubation at room temperature, the luminescence intensity was measured using a ViewLux plate reader (PerkinElmer).
On the technique in general: qHTS replaces the single test concentration by a dilution series.
For the molecule `ClC(Cl)(Cl)Br`, the Potency entry is “inactive”.
Under `CCC/C=N/O` stands “inactive”; under `CC(C)CON=O`, “inactive”; under `CC(C)Nc1nc(Cl)nc(NC(C)C)n1`, “inactive”.
The value for `CN(C)c1ccccc1` was “inactive”; that for `Clc1ccccc1-c1nnc(-c2ccccc2Cl)nn1` was “inactive”; that for `N#CCCCCC#N` was “inactive”.
Consider `CCCCCCCCCc1ccc(O)cc1`, for which the Potency was 55.5 µM (active).
For the molecule `CCOP(=S)(OCC)SCSC(C)(C)C`, the Potency entry is “inactive”.
The value for `Cc1cccc(N=Nc2ccc(N(C)C)cc2)c1` was “inactive”; that for `CC1=C(C(=O)Nc2ccccc2)SCCO1` was “inactive”.
As for `N#CC(c1ccccc1)c1ccccc1`, the Potency result was “inactive”.
The value for `Cn1c(-c2ccccc2)cc(-c2ccccc2)[n+]1C` was “inactive”; that for `ClC(Cl)=C(Cl)C(Cl)=C(Cl)Cl` was “inactive”.
In the case of `Nc1ccc([N+](=O)[O-])cc1N`, the Potency entry is “inactive”.
`CNC(=S)S`: the Potency result was “inactive”.
Under `CSc1nc(NC(C)C)nc(NC(C)C)n1` stands “inactive”; under `CCCCOCCOC(C)=O`, “inactive”.
Under `NC(=O)CN1CCCC1=O` stands “inactive”.
Under `CCOC(=O)c1ccccc1N` stands “inactive”; under `CC(C)=CC1C(C(=O)OCc2cccc(Oc3ccccc3)c2)C1(C)C` (stereo not given), “inactive”; under `Clc1ccc(C(Cl)(Cl)Cl)cc1`, “inactive”.
With `OCCOCCO`, the Potency entry was “inactive”.
Under `ClC(Cl)(Cl)c1ccccc1` stands “inactive”; under `O=P(OCCCl)(OCCCl)OCCCl`, “inactive”; under `CN(C)P(=O)(N(C)C)N(C)C`, “inactive”.
The value for `Cc1cc(Cl)ccc1N=CN(C)C` was “inactive”; that for `CCCCC(C#N)(Cn1cncn1)c1ccc(Cl)cc1` (stereo not given) was “inactive”.
Under `c1ccc2c(c1)Nc1ccccc1S2` stands “inactive”.
Consider `CNC(=O)CSP(=S)(OC)OC`, for which the Potency entry was “inactive”.
The value for `CCOP(=S)(OCC)SCn1c(=O)oc2cc(Cl)ccc21` was “inactive”.
Under `Clc1cccc(Cl)c1` stands “inactive”; under `CCOS(=O)(=O)OCC`, “inactive”; under `COP(=S)(OC)Oc1ccc(Sc2ccc(OP(=S)(OC)OC)cc2)cc1`, “inactive”.
The value for `CC(C)(O)C#N` was “inactive”; that for `O=[N+]([O-])c1ccc(Cl)c([N+](=O)[O-])c1` was 24.9 µM (active) and 24.5 µM (active).
As to `C=CC(=O)OCC(CC)(COC(=O)C=C)COC(=O)C=C`, the Potency is 15.9 µM (active) and 21.9 µM (active).
Under `O=NN(c1ccccc1)c1ccccc1` stands “inactive”.
The value for `CC(C)COC(=O)c1ccccc1C(=O)OCC(C)C` was “inactive”; that for `C=C(C)C#N` was “inactive”.
